Drawing on PubChem BioAssay (Tox21), this text covers Potency and activity change, negative = inhibition for 20 compounds.

Structures are written as SMILES. Records with an inconclusive call do not appear. Entries that show only a call come without a potency. A number with no mark means an inactive call. Activity calls are given as the source filed them. Calls come from the whole dose curve.

Sequence of Beta-2 adrenergic receptor (Homo sapiens) (P07550 whole entry, looked up): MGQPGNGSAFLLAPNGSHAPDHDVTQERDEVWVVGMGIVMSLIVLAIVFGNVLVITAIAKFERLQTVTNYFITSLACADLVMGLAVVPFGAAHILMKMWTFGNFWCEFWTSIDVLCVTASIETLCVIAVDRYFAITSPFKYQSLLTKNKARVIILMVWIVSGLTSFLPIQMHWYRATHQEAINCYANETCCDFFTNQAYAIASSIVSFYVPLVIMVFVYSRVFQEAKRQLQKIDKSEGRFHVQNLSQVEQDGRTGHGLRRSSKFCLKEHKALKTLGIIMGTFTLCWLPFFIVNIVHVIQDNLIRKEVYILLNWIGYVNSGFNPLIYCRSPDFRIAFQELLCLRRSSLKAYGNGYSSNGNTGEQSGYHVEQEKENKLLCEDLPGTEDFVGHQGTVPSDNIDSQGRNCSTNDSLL

The test has as its target Beta-2 adrenergic receptor (Homo sapiens) (UniProt P07550). Put plainly: Adrenergic beta2 receptor (ADRB2) small molecule antagonists, cell-based qHTS assay (AID 1963592). Note: nearly all actives have a fitted effect of over 50% in size. To be noted: CHO-ADRB2 cells, isoproterenol-stimulated cAMP HTRF ratio, 0.5 h; series mostly up to 92.4 µM. A digest of the protocol: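 Cells (CHO, stable ADRB2 overexpression) incubated 18-20hr at 37C; compounds added from DMSO; agonist mix (1nM isoproterenol, 100uM IBMX, 25uM Ro-20-1724) added; 0.5hr RT; d2-cAMP and anti-cAMP-cryptate added; 1hr RT; 665/615 nm read.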
For orientation: Quantitative high-throughput screening tests each substance at several concentrations.
For `CC(C)OCC1CO1` (stereo not given), the Potency result is “inactive”.
Same read-out and setting: in the case of `CCCCCCC(CO)CCCC` (stereo not given) it was “inactive”.
`S=C(SSSSSSC(=S)N1CCCCC1)N1CCCCC1`: the activity change, negative = inhibition was 8.1% [at 19 µM].
With `CO[Si](CCCS)(OC)OC`, the Potency entry was “inactive”.
On the same count and under the same terms, in the case of `NC(=O)C(=O)N/N=C/c1ccc([N+](=O)[O-])o1` it was “inactive”; in that of `CC(C)OC(=O)C(C(=O)OC(C)C)=C1SC=CS1`, “inactive”; in that of `COc1cc(C(=O)NS(=O)(=O)c2ccccc2C)ccc1Cc1cn(C)c2ccc(NC(=O)OC3CCCC3)cc12`, “inactive”.
As for `O=C1O[C@@H]2[C@@H](O)[C@H](O)O[C@@H]2[C@H]1O`, the Potency entry was “inactive”.
Same read-out and setting: in the case of `CCc1ccc(CC)cc1` it was “inactive”.
Same read-out and setting: in the case of `CC(C)(C)N(CCO)CCO` it was “inactive”.
For `O=CCCc1ccccc1`, the Potency result is “inactive”.
Same read-out and setting: in the case of `Cc1oc(-c2ccccc2)nc1CCC(=O)c1ccc(CC2SC(=O)NC2=O)cc1` (stereo not given) it was “inactive”.
Take `CCCCNc1ccc(NCCCC)c2c1C(=O)c1ccccc1C2=O`: the activity change, negative = inhibition is 1.56% [at 19 µM].
Consider `O=C(O)c1ccncc1`, for which the Potency result was “inactive”.
On the same count and under the same terms, in the case of `Clc1cc(Cl)c(-c2c(Cl)c(Cl)cc(Cl)c2Cl)cc1Cl` it was “inactive”; in that of `CC(=O)N(CC(O)CN(C(C)=O)c1c(I)c(C(=O)NCC(O)CO)c(I)c(C(=O)NCC(O)CO)c1I)c1c(I)c(C(=O)NCC(O)CO)c(I)c(C(=O)NCC(O)CO)c1I` (stereo not given), “inactive”.
With `CCCCCCCCCCCCS(=O)(=O)Cl`, the activity change, negative = inhibition was -6.85% [at 19 µM].
Turning to `CCNC(=O)N1CCN(CCCC(c2ccc(F)cc2)c2ccc(F)cc2)CC1`, the Potency result is “inactive”.
Same read-out and setting: in the case of `CC/C=C\CCOC(=O)c1ccccc1` it was “inactive”; in that of `CCC1=C(C)CN(C(=O)NCCc2ccc(S(=O)(=O)NC(=O)NC3CCC(C)CC3)cc2)C1=O` (stereo not given), “inactive”.
